This is a sample that favours compounds with a hit; in the whole collection about 2.4% have one here.
HTR2A ag: activates the mouse 5-HT2A serotonin receptor; P35363; CHO-K1 mHTR2A beta-arrestin complementation, luminescence; percent of 30 µM serotonin response; activation, % at 7.6 µM; actives 0.66% (n = 360,000);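 active = activation above a run cutoff, the mean activation of all tested compounds plus 3 SD, cut at about 14% in these data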
TLR9-MyD88 inh: inhibitors of human TLR9-MyD88 binding | inhibition, % at 4.98 µM | AID 504734 | Q9NR96+Q99836 | actives 0.21% (n = 340,000) | CHO BLA complementation TLR9-MyD88, CCF4 FRET ratio;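 active = inhibition above the mean over all tested compounds plus 3 SD, cut at about 21% in these data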
NOD2 RIPK2 PPI: inhibitors of human NOD2-RIPK2 interaction; O43353; CHO BLA complementation NOD2-RIPK2, CCF4 ratio; inhibition, % at 4.98 µM; actives 0.38% (n = 360,000); AID 624267; in the data active = inhibition above about 21%
TLR4 MyD88 comp: inhibitors of human TLR4-MyD88 binding; O00206+Q99836; HeLa CL3-4 TLR4/MyD88 BLA complementation, FRET ratio; inhibition, % at 8.4 µM; actives 0.18% (n = 200,000); AID 861; in the data active = inhibition above about 25%
CRFBP-R2 block: CRF-BP/CRF-R2 complex antagonism; HEK293 CRF-R2/CRF-BP, CRF-induced calcium fluorescence; inhibition, % at 11.8 µM; actives 0.59% (n = 350,000);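 active = inhibition of the ligand-induced calcium signal above about 50% at the single tested concentration, limit read from the data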
ABHD5-PLIN5 inh: inhibitors of human ABHD5-perilipin-5 interaction. inhibition, % at 4 µM. Q00G26+Q8WTS1. actives 0.78% (n = 360,000). Split G. princeps luciferase complementation, luminescence, 4 h;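 active = inhibition above the mean inhibition across every tested compound plus 3 SD, cut at about 22% in these data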
OPRM1 ag: activates human mu opioid receptor in HTR2A counterscreen; shares compounds with HTR2A ag; U2OS OPRM1 beta-arrestin PathHunter, luminescence; DMSO 0%, DAMGO 9.3 µM 100%; activation, % at 9.3 µM; actives 5.3% (n = 2,300); AID 624380;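 active = mean activation above the mean of DMSO-only wells plus 3 SD, cut at about 0.5% in these data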
HTR2A ag conf: confirmation of mouse HTR2A serotonin receptor agonists; actives 19% (n = 2,300); CHO-K1 PathHunter beta-arrestin recruitment, luminescence; DMSO 0%, 30 µM serotonin 100%; shares compounds with HTR2A ag; activation, % at 7.6 µM;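 active = mean activation across triplicates above the hit threshold derived in the original primary screen, cut at about 15% in these data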
Numbers stand for hits; n = inactive; x = no result shown; ! = not confirmed by another sample.

SMILES | HTR2A ag | TLR9-MyD88 inh | NOD2 RIPK2 PPI | TLR4 MyD88 comp | CRFBP-R2 block | ABHD5-PLIN5 inh | OPRM1 ag | HTR2A ag conf
C[C@H](O)CC(=O)O | 16! | n | n | x | n | n | n | n
COC(=O)c1ccn(CSc2cc(Cl)ccc2Cl)n1 | 21.1 | n | n | x | n | n | 0.6 | n
NS(=O)(=O)c1ccc(NC(=O)c2ccc(-c3ccccc3)cc2)cc1 | n | x | n | n | n | n | x | x
Cc1ccc(Cl)cc1-c1cc(C(=O)N2CCc3ccccc3C2)[nH]n1 | n | x | n | x | x | n | x | x
c1cncc(-c2ccc3ncnc(NCc4cccs4)c3c2)c1 | n | n | n | x | n | n | x | x
COc1ccc(-c2csc(C3=C(O)CN(Cc4ccc(Cl)cc4)C3=N)n2)cc1OC | 53 | n | n | n | n | n | 1.7 | 29
Oc1ccc(C2CNCCc3c2cc(O)c(O)c3Cl)cc1 (stereo not given) | 34! | n | n | x | n | n | n | 145
Fc1cccc(Cc2c(-c3ccc(Cl)cc3)nc3c(Cl)cc(C(F)(F)F)cn23)c1 | n | x | n | x | x | n | x | x
CCN(CC)C(=O)C1=C(C)N(Cc2ccc(C(C)(C)C)cc2)C(=O)C(CC(=O)NCc2ccco2)C1 (stereo not given) | n | n | n | x | n | n | x | x
Cc1cccc(Nc2nnc(SC(C)C(=O)NC3CC3)s2)c1 (stereo not given) | n | n | n | x | n | n | x | x
COCC1CCN(C(=O)C2CCC(=O)N(C3CCCC3)C2)CC1 (stereo not given) | 15 | n | n | x | n | n | n | n
CCOc1ccc(NS(=O)(=O)c2cccs2)cc1S(=O)(=O)N1CCCC1 | n | n | n | x | n | n | x | x
CCC(c1nnnn1-c1ccc2c(c1)OCCO2)N1CCN(C/C=C/c2ccccc2)CC1 (stereo not given) | 20 | x | n | x | x | n | n | 62
CC1(Cc2ccc(Cl)s2)C(=O)Nc2c(Cl)ccc(Cl)c21 (stereo not given) | n | x | n | x | x | n | x | x
CC1(C(=O)NS(=O)(=O)c2ccc(Cl)cc2)CCN1C(=O)CCc1cccs1 (stereo not given) | n | x | n | x | x | n | x | x
Cc1ccc(C)c(C(O)c2ncc(-c3ccccc3)[nH]2)c1 (stereo not given) | n | x | n | x | x | n | x | x
NS(=O)(=O)c1cccc(NC(=O)c2ccccc2NS(=O)(=O)c2ccc(F)cc2)c1 | n | n | n | x | n | n | x | x
CCOC(=O)C1CCN(S(=O)(=O)c2c(C)n(C)c(=O)n(C)c2=O)CC1 | 21 | n | n | n | n | n | n | n
C[C@H](CO)N1C[C@H](C)[C@@H](CN(C)C(=O)Nc2ccc3c(c2)OCO3)Oc2ccc(NS(=O)(=O)c3ccccc3)cc2C1=O | 15 | n | n | x | n | n | n | n
Cc1ccc(F)c(C(=O)N2CCCC(C)(C(=O)NS(=O)(=O)C3CC3)C2)c1F (stereo not given) | n | x | n | x | x | n | x | x
COC(=O)C[C@H]1N(S(=O)(=O)c2ccc(C)cc2)C(C(C)C)CC1(C(=O)OC)C(=O)OC (stereo not given in full) | n | x | n | x | x | n | x | x
CC(C)(CCc1ccccn1)C(=O)C(CCc1ccccn1)CCc1ccccn1 | 14 | n | n | x | n | n | n | 33
CCCNC(=O)c1cc2c(c(-c3cccc(-c4ccccc4F)c3)n1)[C@@H](CCO)N(C(=O)CC1CC1)C2 | n | x | n | x | x | n | x | x
Cc1nnc(SCC(=O)N(C)c2c(N)n(Cc3ccccc3)c(=O)[nH]c2=O)n1Cc1ccccc1 | 29 | n | n | n | 81 | n | n | n
CC(C)(C)n1nnnc1C(c1ccccc1)N1CCN(C(=O)C2CCCO2)CC1 (stereo not given) | n | x | n | x | x | n | x | x
SMILES | HTR2A ag | TLR9-MyD88 inh | NOD2 RIPK2 PPI | TLR4 MyD88 comp | CRFBP-R2 block | ABHD5-PLIN5 inh | OPRM1 ag | HTR2A ag conf
COc1cc(NC(=O)[C@H]2O[C@@H](n3ccc(N)nc3=O)[C@H](O)[C@@H]2O)cc(OC)c1OC | n | x | n | x | x | n | x | x
COc1ccc(OC)c(C(=O)N(C)C2CCCN(Cc3ccccc3F)C2)c1 (stereo not given) | n | n | n | x | n | n | x | x
O=C(Nc1ccccn1)c1ccc(S(=O)(=O)N2CCCCCC2)cc1 | 15 | n | n | x | n | n | n | n
N#C/C(=C/c1ccc(-c2ccc(S(N)(=O)=O)cc2)o1)C(=O)Nc1ccccc1 | n | n | n | n | n | n | x | x
Cn1c(=O)[nH]c(=O)c2c1nc(N1CCCC1)n2CCO | 22.0 | n | n | x | n | n | n | n
CC(C)(C)Nc1nc2ccc([N+](=O)[O-])cc2o1 | 15 | n | n | x | n | n | n | n
CO[C@@H]1CN(C)C(=O)c2ccc(NC(=O)C3CCC3)cc2OC[C@H](C)N(CC2CCCCC2)C[C@H]1C | 21.4 | x | n | x | x | n | n | n
CCOc1ccc(CCNC(=O)CS(=O)Cc2nc(-c3ccc(C)cc3)oc2C)cc1 (stereo not given) | n | n | n | x | n | n | x | x
O=C(Cc1cccs1)NNC(=S)NCc1ccco1 | 14.7 | n | n | n | n | n | n | n
O=C(NCC1OCCc2ccccc21)c1ccc(NC(=O)c2ccc(Cl)cc2Cl)cc1 (stereo not given) | 16.1 | n | n | n | n | n | 0.8 | n
O=S1(=O)CCC(NC(=S)N2CCCCC2)C1 (stereo not given) | 17.1 | n | n | n | n | n | n | n
Cn1c(NCc2ccccc2Cl)nc2ccccc21 | 19.8 | n | n | x | n | n | n | n
COc1ccc(C)cc1NC(=O)CN1C(=O)CSc2ccc(S(=O)(=O)N3CCCC3)cc21 | n | n | n | x | n | n | x | x
COc1ccc([C@H]2C[C@H](n3cc(COC(=O)c4ccccc4)nn3)[C@@H](O)CN2C(=O)c2cccs2)cc1 | n | n | n | x | n | n | x | x
O=C(Nc1ccncc1)c1cc(-c2cccc(Br)c2)nc2ccccc12 | 15 | n | n | x | n | n | 3.7 | n
COc1cccc(-c2cccc(-c3nc(C(=O)NCc4ccc(Oc5ccccc5)cc4)cc4c3[C@H](CCO)N(S(=O)C(C)(C)C)C4)c2)c1 (stereo not given in full) | n | x | n | x | x | n | x | x
Cc1cccc(C)c1OCC(=O)Nc1ccccc1C(=O)N1CCOCC1 | 25 | n | n | x | n | n | n | n
COc1ccc(-c2ccc(C(=O)Nc3ccc(OC)nc3)c3occc23)c(C)c1 | n | x | n | x | x | n | x | x
Cc1cc(NN)nc(NS(=O)(=O)c2ccc(Cl)cc2)n1 | 15.6 | n | n | n | n | n | n | n

Bioassay records as filed in PubChem.
